# The campaign covered roughly 2,200 compounds. About 1,300 (59%) were called active. The rule behind the calls is not given here. The set was probably picked from earlier hits. A selection follows. Entries with a potency or affinity are not part of this list.
# Test: THP-1 cell cytotoxicity, dose response, cytotoxicity control for Salmonella PhoP regulon inhibitors, S. typhimurium screen hits (AID 2253)
# Conditions: THP-1 viability, CellTiter-Glo luminescence, 72 h; series mostly up to 50 µM; viability: at the top concentration
row,SMILES,viability
1,COc1ccc(NC(=O)CN2CCCCC2)c([N+](=O)[O-])c1,88.2% (inactive)
2,CCOc1ccc(N/C=C/C(=O)c2ccc(OC)cc2)c([N+](=O)[O-])c1,88% (inactive)
3,CCCc1nnc(NC(=O)c2cn(CC)c3cc(N4CCN(C)CC4)c(F)cc3c2=O)s1,98.7% (inactive)
4,Cc1nc(SCC(=O)NC(C)c2ccccc2)c2oc3ccccc3c2n1 (stereo not drawn),99.9% (inactive)
5,CCCn1c(SCC(=O)NCCc2ccccc2)nnc1-c1cccnc1,102% (inactive)
6,Cn1ccnc1C(O)c1ccc(OCc2ccccc2)cc1 (stereo not drawn),94.7% (inactive)
7,CCOC(=O)c1c(N)ssc1=S,94.8% (inactive)
8,O=S1(=O)CC(O)C(Nc2ccccc2Cl)C1 (stereo not drawn),94.2% (inactive)
9,NC(=O)c1c(N)sc2c1CCCCC2,110% (inactive)
10,O=C(Nc1cnn(Cc2ccc(F)cc2)c1)c1cnccn1,100% (inactive)
11,O=C(Nc1cnc2ccccc2c1)N1CCOCC1,94.5% (inactive)
12,CC(C)(C)n1ncc2c(=O)n(CC(=O)Nc3ccc4c(c3)OCO4)cnc21,83.4% (inactive)
13,CC(C)n1cc(C(=O)N2CCCC(N3CCN(c4ccc(F)cc4)CC3)C2)cn1 (stereo not drawn),96.6% (inactive)
14,O=[N+]([O-])c1ccc(N2CCN(CCOc3nonc3-c3ccccc3)CC2)c(Cl)c1,97.4% (inactive)
15,Cc1ccc(-n2nnnc2SCC(=O)Nc2ncc(Cc3ccccc3Cl)s2)cc1,104% (inactive)
16,Cc1ccc(NS(=O)(=O)c2ccc(N3C(=O)CCC3=O)cc2)cc1,81.5% (inactive)
17,CCC(CC)C(=O)N1c2ccc(F)cc2CCC1C (stereo not drawn),88.7% (inactive)
18,CCOC(=O)N1CCN(C(=O)c2cn(CC)c3cc(N4CCN(C)CC4)c(F)cc3c2=O)CC1,95% (inactive)
19,Nc1[nH]c(=O)ncc1F,104% (inactive)
20,O=C(NCCc1cn2ccccc2n1)c1ccccc1F,86.2% (inactive)

row,SMILES,viability
1,Cc1nnc(NC(=O)CSc2ncnc3scc(-c4ccccc4)c23)s1,100% (inactive)
2,CC(C)CCn1c(SCC(=O)N2CC(=O)Nc3ccccc32)nc2scc(-c3cccs3)c2c1=O,94.8% (inactive)
3,COc1ccc(/C=N/NC(=O)CC(=O)NCc2cccnc2)cc1,90.9% (inactive)
4,COC(=O)c1ccccc1Oc1cnc2ccccc2n1,95.5% (inactive)
5,COC(=O)c1ccc(NC(=S)Nc2ccc3ccccc3c2)cc1,82.9% (inactive)
6,CC(=O)N1CCN(c2cc3c(cc2F)c(=O)c(C(=O)O)cn3C2CC2)CC1,103% (inactive)
7,Cn1c(CO)cnc1SCc1ccc([N+](=O)[O-])cc1,90.9% (inactive)
8,CC(=O)c1sc(NC(=O)COc2ccc([N+](=O)[O-])cc2)nc1C,92.2% (inactive)
9,CCOC(=O)CC(=O)CSc1nc2c(c(C)c1C#N)CCC2,92.9% (inactive)
10,Cc1cc2c(c(=O)n1C)C(Cc1ccccc1)C(C#N)=C(N)O2 (stereo not drawn),96.5% (inactive)
11,O=C1Nc2ccccc2C(O)(C(=O)N2CCCCC2)N1c1ccccc1 (stereo not drawn),81.5% (inactive)
12,O=C1CC(c2ccccc2)n2ncnc2N1 (stereo not drawn),92.4% (inactive)
13,NC1CCN(c2c(F)cc3c(=O)c(C(=O)O)cn(C4CC4)c3c2Cl)C1 (stereo not drawn),93.8% (inactive)
14,Cc1ccc(CCNC(=O)C2CCN(S(=O)(=O)N3CCCC3)CC2)cc1,91.8% (inactive)
15,Cc1ccc(CCNC(=O)C2CCCN(S(=O)(=O)c3c(C)noc3C)C2)cc1 (stereo not drawn),94.9% (inactive)
16,O=C(CSc1nccc(=O)[nH]1)N1c2ccccc2CCc2ccccc21,96.8% (inactive)
17,CCN(CCO)Cc1csc2ccccc12,108% (inactive)
18,O=C(N/N=C/c1cccn1-c1ccc([N+](=O)[O-])cc1)C(O)c1ccccc1 (stereo not drawn),102% (inactive)
19,Cc1cc(C(=O)N/N=C/C=C/c2ccc3c(c2)OCO3)n[nH]1,92.8% (inactive)
20,Cc1cc(C(=O)N/N=C/c2cccc([N+](=O)[O-])c2O)n[nH]1,108% (inactive)

row,SMILES,viability
1,Cc1nc2ccccn2c1C(=O)N/N=C/c1ccccc1[N+](=O)[O-],91.7% (inactive)
2,CC1(C)CC2CC(C)(CN2C(=O)COC(=O)c2n[nH]c(=O)c3ccccc23)C1 (stereo not drawn),83.8% (inactive)
3,CCOC(=O)c1sc2nccc(N(C)C)c2c1N=CNOCc1c(F)cccc1Cl,88.5% (inactive)
4,O=C(CCCNS(=O)(=O)c1ccccc1)NCc1ccco1,101% (inactive)
5,O=C(Cn1cnc2ccccc2c1=O)NCc1ccco1,102% (inactive)
6,O=C1CSC(=S)N1c1ccc(F)cc1,89.2% (inactive)
7,COc1ccc(OC)c(C(=O)C2COC(=O)C2)c1 (stereo not drawn),89.6% (inactive)
8,Cc1cc2ncn(CC(O)COc3cccc(C(=O)O)c3)c2cc1C (stereo not drawn),101% (inactive)
9,COc1ccc(C2C(C(=O)c3cccs3)=C(O)C(=O)N2c2nnc(C)s2)cc1OC (stereo not drawn),103% (inactive)
10,Clc1ccccc1OCCn1ccnc1,98.8% (inactive)
11,Brc1ccc(OCCn2ccnc2)cc1,82.7% (inactive)
12,COc1ccc2c(c1)cc1n2CCN2CCCN=C12,87.6% (inactive)
13,CCn1cc(C(=O)NCc2ccncc2)c(=O)c2cc(F)c(N3CCN(C(=O)c4ccco4)CC3)cc21,91.7% (inactive)
14,O=C(CCCOc1ccccc1)N1CCCc2ccccc21,84.2% (inactive)
15,C(=N\N1CCN(Cc2ccccc2)CC1)/c1cccnc1,83.5% (inactive)
16,O=C1CC(N2CCN(Cc3ccccc3)CC2)C(=O)N1c1ccccc1 (stereo not drawn),84.8% (inactive)
17,CC(C)(C)c1ccc(-c2n[nH]c(=S)n2/N=C/c2ccncc2)cc1,94.9% (inactive)
18,O=C(CCN1CCc2ccccc2C1)Nc1ccccc1F,93% [at 25 µM] (inactive)
